Source: PubChem BioAssay
Pf growth 96h: inhibits malaria parasite growth, 96 h; Potency, µM (series often up to 28.7 µM), for the others: at the top dose activity change, negative = inhibition, hits mostly inhibitors; 320,000 compounds, 6.9% hits; P. falciparum luciferase reporter growth, 96 h; AID 504834; note: potency is the fitted concentration of half-maximal effect
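P. falciparum expressing integrated firefly luciferase, in erythrocytes at 2% hematocrit, 0.05% parasitemia, incubated with compounds 96 h at 37 C, 5% CO2. Growth inhibition read as loss of luminescence; two-generation exposure targets delayed-death apicoplast inhibitors.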
HCV inhibitor: blocks hepatitis C virus. Huh7.5.1 HCVcc-Cre infection, luciferase reporter, 44 h. Potency, µM (titrated, usually from 41.8 µM), without a hit: at the highest dose activity change, negative = inhibition, hits mostly inhibitors. 340,000 compounds, 3.4% hits. AID 651820; note: potency is the fitted concentration of half-maximal effect
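A cell-based infection assay in which seeded cells (1,000 per well) receive test compound after 4 h, are inoculated with HCVcc-Cre at approximately 0.5 moi, and are incubated 44 h before luminescence detection.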
Pf growth 48h: inhibits P. falciparum growth in the first generation, 48 h; 310,000 compounds, 5.9% hits; Potency, µM (doses to about 28.7 µM), without a hit: top-dose activity change, negative = inhibition, usual class: inhibitors; P. falciparum luciferase growth in erythrocytes, 48 h; note: potency is the fitted concentration of half-maximal effect
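Cell-based growth assay: transgenic P. falciparum expressing firefly luciferase, cultured in red cells within RPMI 1640 containing 0.5% w/v Albumax, 24 mM bicarbonate and gentamycin. A drop in luciferase activity indicates inhibition.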
LASV entry inh: blocks Lassa virus binding to or entry into cells; Lassa virus pseudotype entry inhibition, cell reporter; Potency, µM (doses to about 37.9 µM), for inactives: top-dose activity change, negative = inhibition, usual class: inhibitors; 300,000 compounds, 1.2% hits; calls by dose curve; tested in HEK293 cells; note: potency is the fitted concentration of half-maximal effect; nearly all actives have a fitted effect of over 50% in size
HCMV antiviral: blocks human cytomegalovirus replication | HFF cells, HCMV-luciferase reporter, 72 h; stronger effect = lower value | activity change, negative = inhibition, % at 57.5 µM | 410,000 compounds, 4.5% hits; in the data active = activity change below about -60%; inconclusive = no clear call, values can overlap the other calls; inactive = above about -39%
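Steps: HFFs plated, 16 h 37C; compounds added; HCMV-luciferase added to MOI 1 PFU/cell; 72 h 37C; OneGlo reagent, 5 min room temperature; luminescence read, normalized to controls.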
Marburg entry inh: inhibitors of Marburg virus binding or cell entry. 300,000 compounds, 1.8% hits. AID 540276. Potency, µM (highest dose often 37.8 µM), inactives show top-dose activity change, negative = inhibition, hits mostly inhibitors. Marburg virus pseudotyped entry inhibition, cell reporter; calls by dose curve; tested in HEK293 cells; note: potency is the fitted concentration of half-maximal effect
Numbers without * were called inactive; u = inconclusive; x = not tested or not shown; + = active, no number; [ ] = remark or other dose. Hits are enriched below; roughly 14% of the tested compounds scored in any of these assays. Unless noted, calls come from the whole dose curve; as a rule, active = well fitted inhibition curve with a large enough effect; inconclusive = small, poorly fitted or top-dose-only effect, or another doubt; inactive = no such curve, though single readings can be large or run the other way. % is set by controls: 0 for no effect and ±100 for the full control effect.

SMILES	Pf growth 96h	HCV inhibitor	Pf growth 48h	LASV entry inh	HCMV antiviral	Marburg entry inh
Cc1cc(N2CCCC2)nc2ccc(NC(=S)NC(C)C)cc12	-24.1%	u	10.4µM*	15.1%	u	u
Cc1ccc(NC(=O)/C=C/c2ccco2)cc1F	x	x	x	u	0.3	x
COC(=O)C1=C(c2ccc(F)cc2OCc2ccccc2)C[C@@H]2CC[C@H]1N2C(=O)NCCNC(C)=O	u	10.9%	u	x	-25.2	x
O=C(NCc1cccc(F)c1)Nc1nnc([C@H]2C[C@H](O)[C@@H](CO)O2)s1	x	x	x	x	18.4	x
COC(=O)c1cc2occc2n1Cc1nc(-c2ccccc2Cl)oc1C	11.7µM*	1.1%[8.37 µM]	-18.6%	0.7%	-39.8	3.8%
O=C(CCNS(=O)(=O)c1ccc(Br)s1)NC1CCCC1	10.4µM*	x	u	34.7%[14.3 µM]	2.3	5.8%
CCOC(=O)[C@]12Cc3cc4ccccc4cc3[C@H]1N(Cc1ccccc1)C(=O)c1cc(OC)ccc12	x	x	x	x	-90.6*	x
N#Cc1c(N)nc(SCC(=O)OCc2ccccc2)c(C#N)c1-c1ccco1	4.15µM*	-15.7%	u	9.0%	33.8	-13.1%
CN(C)c1ccc(C(C(=O)NC2CCCCC2)N(Cc2ccco2)C(=O)c2snc(C(N)=O)c2N)cc1 (stereo not drawn)	-12.4%	11.2µM*	u	12.6µM*	-74.5*	3.55µM*
Cc1c(C(=O)Nc2ccccc2)sc2nc(-c3cc4ccccc4oc3=O)[nH]c(=O)c12	x	x	x	14.2%[46.1 µM]	4.9	x
O=C(NC1CC1)c1cccc2c1C(=O)c1ccc(N3CCC(N4CCCCC4)CC3)cc1S2(=O)=O	x	x	x	x	-16.7	x
O=C(N/N=C1\CC(c2ccccc2)Oc2ccccc21)c1cccnc1 (stereo not drawn)	19.1%	-28.8%	u	u	-83.1*	-23.0%
O=[N+]([O-])c1ccc(/C=N/Nc2nc(N3CCOCC3)nc(N3CCOCC3)n2)cc1	-3.2%	x	-8.4%	x	x	x
O=C(O)c1ccc(NCc2nc3ccccc3n2Cc2ccccc2)cc1	18.2%	4.3%	10.2%	-21.0%[46.1 µM]	0.0	u
CCOc1ccccc1N(C(=O)c1snc(C(N)=O)c1N)C(C(=O)NCc1ccccc1)c1ccc(O)cc1 (stereo not drawn)	u	u	11.7µM*	x	-29.9	u
COc1ccccc1-n1c(SCC(=O)Nc2ccccc2C)nc(O)cc1=O	-14.5%	-9.3%	2.62µM*	-13.6%	-21.8	2.7%
CC(=O)c1cccc(NC(=O)CCc2nnc3ccc(N4CCOCC4)nn23)c1	10.4µM*	4.4%	-10.6%	2.2%[46.1 µM]	0.0	-6.6%[46.1 µM]
COCC(=O)N1CCC(Oc2ccc(C(=O)NC(C)c3nccs3)cc2)CC1 (stereo not drawn)	48.6%	u	13.2%	-3.8%	16.1	1.0%
O=C(NC1CC(=O)N(c2ccccc2)C1)N1CCN(C(=O)c2ccco2)CC1 (stereo not drawn)	-11.6%	-3.1%	6.3%	-9.2%	1.3	u
Cc1onc(-c2c(Cl)cccc2Cl)c1CO/N=C(\C#N)c1c(Cl)cccc1Cl	u	u	14.7µM*	-24.4%	u	u
O=C(/C=C\c1ccc2c(c1)OCO2)NC1CC(=O)N(c2cccc(F)c2)C1 (stereo not drawn)	x	x	x	16.2%[46.1 µM]	-21.5	x
CCCn1c(=O)n(C)c(=O)c2c(SCC(=O)NCc3ccco3)nc(C3CC3)nc21	4.15µM*	-4.5%	x	u	x	u
COc1cccc(NC(=O)Cn2c(=O)n(-c3ccc(C)cc3)c(=O)c3ccc(C(=O)NCc4ccco4)cc32)c1	x	x	x	-28.8%[46.1 µM]	-35.2	-24.0%[46.1 µM]
Cc1ccc(-n2nc(C)c(C(=O)NCCCN3CCN(c4cccc(Cl)c4)CC3)c2-n2cccc2)cc1	x	x	x	u	8.9	x
C[C@]12C(=O)N(c3ccc(F)cc3)C(=O)N1[C@@H]1c3ccccc3OC[C@@H]1[C@H]2c1ccccc1	u	-17.8%	-14.4%	x	0.3	x
SMILES	Pf growth 96h	HCV inhibitor	Pf growth 48h	LASV entry inh	HCMV antiviral	Marburg entry inh
Cc1cccc(S(=O)(=O)c2cn(C)c3cc(N4CCC(C)CC4)c(F)cc3c2=O)c1	x	x	x	0.8%[46.1 µM]	20.6	x
COc1ccc(C)cc1N1CC(C(=O)Nc2cccc(C(=O)NC3CC3)c2)CC1=O (stereo not drawn)	x	x	x	x	-8.0	x
COc1ccc(-n2c(C)c(C(C)=O)c3cc(O)ccc32)cc1	-30.9%	-5.8%	19.1%	x	-64.8*	-8.8%
CCCCCN(C(=O)CCC(=O)OCc1ccc(C(C)(C)C)cc1)c1c(N)n(CCCC)c(=O)[nH]c1=O	8.28µM*	u	u	u	-17.6	u
COc1ccc(NC(=S)N(CCc2ccc(OC)c(OC)c2)Cc2ccccn2)cc1	11.7µM*	-9.3%	u	-1.7%	-7.8	-0.9%[46.1 µM]
CN(C)C=NC(=O)c1cc(C(=O)c2ccc(F)cc2)c[nH]1	28.0%	27.9%	2.7%	-5.9%	-5.6	-4.3%[46.1 µM]
COc1ccc(Br)cc1C1=CC(=O)C[C@H](c2ccc(F)cc2)C1	x	x	x	x	5.9	x
Cc1cccc(C)c1NC(=O)c1cn(-c2ccccc2)nc1-c1ccccc1	-42.4%	u	-23.4%	-2.6%	-64.4*	17.0%
CCOCCOc1cccc(C(=O)NC(c2ccccc2)c2ccccc2)c1	2.08µM*	-13.9%	u	x	-16.6	x
CCN1CCCC1CNC(=O)c1ccc2c(c1)NC(=O)/C(=C\c1ccc(OC)c(OC)c1)S2 (stereo not drawn)	u	0.794µM*	4.65µM*	x	0.0	x
COc1ccccc1N1CCN(CC(=O)c2c(C)n(C)c3ccccc23)CC1	u	-32.4%	u	7.3%	42.9	u
CCOC(=O)c1c(C)n(Cc2ccccc2)c2ccc(OCC(O)CN3C(=O)CNC3=O)cc12 (stereo not drawn)	x	8.91µM*	u	-19.8%	-14.5	3.0%
COC(=O)c1c(NC(=O)Cc2coc3cc(C)cc(C)c23)sc2c1CCC2	x	x	x	1.5%[46.1 µM]	-5.2	3.7%[46.1 µM]
CN(C)c1ccc(C(C(=O)NCC2CCCO2)N(C(=O)c2snc(C(N)=O)c2N)c2ccccc2)cc1 (stereo not drawn)	11.4%	-1.3%	2.94µM*	24.1%[46.1 µM]	7.4	u
O=C(Nc1nc(-c2ccccc2)cs1)c1cccc([N+](=O)[O-])c1	107.4%	12.6µM*	-23.7%	9.2%	4.0	-18.6%
COc1ccc(C2=Nc3ccccc3N(C(=O)c3cccnc3)C2C(=O)NC2CCCC2)cc1 (stereo not drawn)	x	x	x	x	17.2	x
O=C(NNS(=O)(=O)c1ccc(Br)cc1)c1ccncc1	2.5%	9.9%	26.2%	1.9%	-1.0	-2.3%
CC1(C(=O)NS(=O)(=O)Cc2cccc(Cl)c2)CCN1C(=O)c1cccc(F)c1 (stereo not drawn)	x	x	x	x	-7.4	x
